Bioassay records (PubChem BioAssay)
A selection: hits, their analogues and other compounds. The true share with any hit is near 1.8%.
MBNL1 CUG block – blocks human MBNL1 binding to CUG repeat RNA. AID 2675. Potency, µM (titrated, usually from 57.5 µM), for the others: at the top dose activity change, negative = inhibition, usual class: inhibitors. Q9NR56. TR-FRET MBNL1-His/biotin-(CUG)12 binding, 665/545 ratio. actives 0.036% (n = 280,000); active = well fitted inhibition curve with a large enough effect in the signal ratio, with a control signal flat, not every such curve was filed as active; inconclusive = small, poorly fitted or top-dose-only effect, or effect the other way, or a change in a side signal; inactive = no such curve, though single readings can be large or run the other way; the % refers to the signal ratio; also: potency is read from the fitted curve at half-maximal effect; % is scaled to controls: 0 for no effect and ±100 for the full control effect
Target sequence (Q9NR56 whole entry, looked up): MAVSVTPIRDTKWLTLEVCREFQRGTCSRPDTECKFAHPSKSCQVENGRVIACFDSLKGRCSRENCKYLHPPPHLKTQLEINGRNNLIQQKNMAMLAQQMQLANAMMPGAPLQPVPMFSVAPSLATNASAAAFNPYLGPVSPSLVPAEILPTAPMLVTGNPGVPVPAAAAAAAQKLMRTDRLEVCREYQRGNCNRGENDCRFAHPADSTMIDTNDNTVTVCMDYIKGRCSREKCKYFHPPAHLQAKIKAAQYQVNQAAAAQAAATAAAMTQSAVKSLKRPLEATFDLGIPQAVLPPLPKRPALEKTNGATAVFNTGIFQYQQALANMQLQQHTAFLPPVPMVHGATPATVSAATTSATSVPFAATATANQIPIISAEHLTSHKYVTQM
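TR-FRET between His-tagged MBNL1 and biotin-(CUG)12 RNA, detected with Tb anti-His antibody (0.055 ng/ul) and streptavidin-XL665 (5 nM), 60 min at room temperature. Compounds titrated 92 nM to 58 uM; 665/545 nm ratio normalized to buffer and complex controls.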
GRP78 ERSR act – induces the endoplasmic reticulum stress response in human glioma cells; U87-MG GRP78 promoter luciferase reporter, 16 h; AID 602332; Potency, µM, without a hit: at the highest dose activation, usual class: activators; actives 0.02% (n = 420,000); also: potency is read from the fitted curve at half-maximal effect; series mostly up to about 76 µM; % of control where 0% means no effect; nearly all actives have a fitted effect of over 35% in size
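ERSR induction read as luciferase luminescence (Bright-Glo, 10 min at room temperature) in stably transfected human U87-MG glioma cells exposed to compounds for 16 h, using GRP78 as sensor.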
TCR activator – activates T cell receptor signaling. 330,000 tested, under 10 active. primary human leukocytes, anti-CD3, IL-2 HTRF, 48 h. Potency, µM (highest dose often 9.22 µM), without a hit: at the highest dose activation of IL-2 secretion, hits mostly activators. AID 504894; also: % of control where 0% means no effect
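Using a-CD3 beads without co-stimulation, primary human leukocytes were exposed to compounds for 48 hr. An HTRF IL-2 kit measured the cytokine, with europium-to-d2 energy transfer producing emission at 665nm upon 320nm excitation.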
Mito fusion act – mitochondrial division inhibition or fusion activation; S. cerevisiae fusion-defective mutant growth rescue, CellTiterGlo 48 h; Potency, µM (titrated, usually from 46.1 µM), for inactives: top-dose growth rescue (activation), actives largely listed as activators; actives 0.23% (n = 320,000); AID 485298; also: potency is read from the fitted curve at half-maximal effect; % of control where 0% means no effect; nearly all actives have a fitted effect of over 45% in size
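Luminescent cell viability in 1536-well qHTS format served as the measure of rescued growth in ts fusion-mutant S. cerevisiae cultured on non-fermentable YPEG for 48 hours at 37C.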
A-T KAP1 phos – candidate therapy for ataxia-telangiectasia; F2112 A-T fibroblasts, KAP-1 phosphorylation AlphaLISA; neocarzinostatin DNA damage 30 min before lysis; Potency, µM (titrated, usually from 57.5 µM), inactives show top-dose activation, hits mostly activators; actives 0.19% (n = 320,000); AID 485349; also: potency is read from the fitted curve at half-maximal effect; % of control where 0% means no effect; nearly all actives have a fitted effect of over 45% in size
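ATM-like activity read as KAP-1 phosphorylation via AlphaLISA donor/acceptor antibody pairs after lysis and 6 hr at 25C. Cells were ATM-null patient fibroblasts (F2112, hTERT), dosed 60 min, then exposed to the DSB inducer NCS for 30 min.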
ClpP mod – qHTS Assay for Activators of ClpP. ATP-dependent Clp protease proteolytic subunit (Bacillus subtilis (strain 168)), P80244. purified B. subtilis ClpP, FRET peptide cleavage, 20 min. Potency, µM (doses to about 57.5 µM), for the others: at the highest dose activity change, negative = active. actives 1.9% (n = 340,000). AID 651965, 2013; active = well fitted falling curve with a large enough effect; inconclusive = small, poorly fitted or top-dose-only effect; inactive = no such curve, though single readings can be large or run the other way; also: potency is read from the fitted curve at half-maximal effect; the source files actives as falling curves though it sought activators and does not explain the sign; nearly all actives have a fitted effect of over 65% in size
Target sequence (P80244 whole entry, looked up): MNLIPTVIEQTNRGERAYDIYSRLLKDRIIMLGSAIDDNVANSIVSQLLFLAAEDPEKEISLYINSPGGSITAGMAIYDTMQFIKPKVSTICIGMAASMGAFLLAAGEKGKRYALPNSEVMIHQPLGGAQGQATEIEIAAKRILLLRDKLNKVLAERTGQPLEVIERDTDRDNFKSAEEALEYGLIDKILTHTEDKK
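Buffer: 100 mM Tris/HCl pH8, 100 mM KCl, 0.05% low protease BSA, 2.5% glycerol, 0.01% Tween-20. ClpP 10 microg/mL final; 20 min RT; delta FRET normalized to ADEP and DMSO controls.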
* marks the source's active call; other numbers are inactive results; ? = inconclusive; nt = no result given; [ ] = dose if it differs, or a comment. Unless noted, calls follow the shape of the dose curve; as a rule, active = well fitted curve in the direction sought with a large enough effect; inconclusive = small, poorly fitted or top-dose-only effect, or another doubt; inactive = no such curve, though single readings can be large; an effect the other way counts as inactive or inconclusive.

SMILES	MBNL1 CUG block	GRP78 ERSR act	TCR activator	Mito fusion act	A-T KAP1 phos	ClpP mod
COc1cc(OC)cc(C(=O)NCCc2csc(-c3ccc(C(F)(F)F)cc3)n2)c1	nt	-2.4%	nt	nt	nt	31.6µM*
FC(F)(F)c1cccc(CNc2ncccc2-c2nc3cc(Cl)ccc3o2)c1	-1.4%	-2.6%	-7.9%	1.6%	nt	31.6µM*
O=C(CSc1nnc(CNC(=O)c2ccc(F)cc2)o1)NCc1ccccc1Cl	-7.6%	-4.6%	9.1%	-0.4%	3.6%	0.9%
Cc1ccc(Cl)cc1N1CCN(C(=O)c2cnc(N3CCOCC3)c3ccccc23)CC1	nt	-7.7%	nt	nt	nt	31.6µM*
COc1cc(C(C)C)c2c(c1)S(=O)(=O)N(COc1cc(=O)n3cccc(OCCN4CCCCC4)c3n1)C2=O	nt	-1.1%	nt	nt	nt	nt
Cc1ccc(C(=O)NCC(=O)OCC(=O)NC(C)C2CC3CCC2C3)cc1 (configuration not stated)	nt	-1.9%	7.0%	9.5%	1.1%	31.6µM*
COc1cc2c(NC3CCN(C(C)C)CC3)nc(N3CCCN(C)CC3)nc2cc1OCCCN1CCCC1	nt	-5.0%	nt	nt	nt	3.9%
c1ccc(-c2cc3c(-n4cccc4)ncnc3o2)cc1	?	2.2%	-1.9%	-0.7%	3.6%	28.2µM*
Cc1nc2c(C(=O)N3CCOCC3)cnn2c(C)c1Cc1ccc(Cl)cc1	-4.7%	-1.3%	nt	0.7%	4.2%	28.2µM*
Cc1nn(C)cc1C(C)NC(=O)c1cc(COc2cccc3cnccc23)on1 (configuration not stated)	?	-3.3%	-0.7%	1.3%	22.4%	15.8µM*
CC(C)C(NC(=O)c1ccoc1)c1nnc2n1CCN(Cc1ccc3c(c1)Cc1ccccc1-3)CC2 (configuration not stated)	nt	-5.8%	nt	nt	nt	nt
COC(=O)C1=C[C@@H](C(=O)OC)C2C3=C(C(=O)[C@@]2(C)NC(=O)c2ccccc2)[C@H](C)n2c(=O)n(-c4ccccc4)c(=O)n2[C@@H]3C1 (some centres not stated)	nt	-5.0%	nt	nt	nt	nt
O=C(CCNC(=O)c1ccccc1Cl)Nc1ccc(Cl)c(C(F)(F)F)c1	?	-4.9%	-2.1%[46.1 µM]	35.5µM*	0.9%	0.8%
O=C(Nc1ccc(Cl)cc1)OCc1cc(-c2ccccc2Cl)on1	2.6%	-3.8%	-3.2%	0.9%	12.2%	-2.0%
CN(CC(=O)Nc1ccccc1Br)C(=O)c1ccc(-c2ccc(Cl)cc2)o1	0.1%	-3.0%	-0.4%	-2.5%	-11.6%	31.6µM*
CC1=NN(C(C#N)c2ccc(F)cc2)C(C)(C)C1 (configuration not stated)	-5.7%	1.3%	9.0%	-2.4%	-0.3%	0.4%
O=C(Nc1ccc2nc(SCC(=O)N3CCc4ccccc43)sc2c1)c1cccc(Cl)c1	nt	-1.7%	nt	nt	nt	?
CCC[N+](C)(C)c1ccc(/C=C/c2ccnc3ccccc23)cc1	nt	-9.2%	nt	nt	nt	1.3%
O=S(=O)(Nc1ccc2ccccc2c1)c1ccccc1	-6.4%	1.8%	-1.1%[46.1 µM]	3.7%	13.5%	14.1µM*
COC(=O)Cn1c(=NC(=O)c2cc(OC)cc(OC)c2)sc2cc(OC)ccc21	1.5%	-2.1%	4.8%[46.1 µM]	5.3%	-0.8%	28.2µM*
COC(=O)c1cc2c(ccn2-c2ccc(F)cc2)n1C(C)C	1.2%	1.4%	0.1%	-5.7%	11.3%	?
Cc1cccc(NS(=O)(=O)c2ccccc2)n1	4.9%	-4.1%	2.2%	-4.3%	-3.5%	20µM*
CC(=O)Nc1cc(-c2ccccc2)ccc1O	-21.2%	0.4%	3.6%	13.1%	15.4%	3.8%
O=C(Cn1ncc2c3ccccc3n(Cc3ccccc3)c2c1=O)N1CCN(c2ccccn2)CC1	10.4%	-2.6%	-3.3%	0.7%	-5.5%	?
CC(=O)Nc1cc2c3ccccc3ccc2c2ccccc12	nt	4.0%	2.1%	nt	nt	31.6µM*
SMILES	MBNL1 CUG block	GRP78 ERSR act	TCR activator	Mito fusion act	A-T KAP1 phos	ClpP mod
CCOC(=O)C1(Cc2cccc(OC)c2)CCN(Cc2cccn2-c2nccs2)CC1	4.9%	-2.3%	nt	0.6%	0.7%	nt
Cc1ccc(C2(c3noc(CN(C)Cc4cccnc4)n3)CCCC2)cc1	-13.0%	0.1%	1.3%	28.2µM*	6.7%	-1.1%
CCCN(CC1CC1)c1nc(C)nc(Nc2c(Cl)cc(Cl)cc2Cl)c1Cl	nt	-6.1%	-2.1%	14.6µM*	nt	-0.3%
COc1ccc(/C=C2/SC(=S)N(Cc3ccccc3)C2=O)cc1O	-3.0%	-8.0%	8.3%	7.2%	39.8µM*	-2.5%
COC(=O)c1ccncc1N	2.8%	-0.7%	-11.1%	-9.0%	1.5%	3.9%
COc1ccc(C(=O)NCCN2Cc3ccccc3OC(c3ccsc3)C2)c(OC)n1 (configuration not stated)	nt	-3.0%	nt	nt	nt	nt
Cc1cc(NCCCN2CCOCC2)n2c(nc3ccccc32)c1C#N	9.5%	-6.4%	1.4%	-8.4%	25.0%	-1.9%
CCOc1cc(C(=S)N2CCOCC2)ccc1OC(=O)/C=C/c1ccc(OC)c(OC)c1	5.2%	0.3%	7.1%[46.1 µM]	-0.4%	-6.2%	25.1µM*
CCOc1ccc(NC(=O)CCCN2C(=S)NC(C)(C)CC2C)cc1 (configuration not stated)	nt	-1.1%	2.3%	-4.8%	-4.5%	28.2µM*
CCOC(=O)CSc1ccc(-c2nc3ccccc3[nH]2)cn1	3.7%	-12.8%	-26.8%	-2.2%	0.4%	31.6µM*
COc1ccc(CC(=O)Nc2ccc(-c3cn4cccc(C)c4n3)cc2)cc1OC	-1.4%	-6.9%	2.4%	-0.6%	1.9%	?
Cc1cccc2c(Nc3ccc4c(c3)OCO4)nc(CN3CCC(N4CCCCC4)CC3)nc12	nt	-0.8%	nt	nt	nt	nt
COc1cc(CNc2nc(C)c(-c3ccn(C4Cc5ccccc5C4)n3)s2)cc2c1OCO2	nt	-1.4%	nt	nt	nt	nt
COc1ccc(NC(=O)CCNC(=O)c2ccccc2Cl)cc1OC	-12.4%	-3.5%	-1.3%	14.7%	2.2%	1.4%
CCOC(=O)Cc1c(C)c2c(O)cc(O)cc2oc1=O	16.9%	-1.1%	nt	-4.3%	2.3%	25.1µM*
COc1ccc(Cl)c(Cn2cnc3c(cnn3C(C)(C)C)c2=O)c1F	nt	0.7%	nt	nt	nt	nt
NNc1nc(-c2ccccc2)c2ccccc2n1	9.2%	-5.3%	2.8%	-11.3%	2.4%	1.1%
COc1ccc(N2CCN(C(c3cccs3)c3nnnn3C3CCCC3)CC2)cc1 (configuration not stated)	-3.6%	-1.4%	0.5%	11.2µM*	2.4%	0.3%
Cn1c(C(=O)NCc2ccccc2F)cc2oc3ccccc3c21	nt	nt	nt	nt	nt	4.5%
COc1cccc(C2OC(=O)c3ccccc3N2C(C)=O)c1OC(C)=O (configuration not stated)	?	-5.5%	-0.4%	-1.6%	-4.3%	36.6%
CCOC(=O)N1CCN(CC(O)COc2ccc(CC)cc2)CC1 (configuration not stated)	-3.1%	-1.8%	10.1%	-11.4%	20.0%	0.4%
Cn1cnnc1Sc1ccc(CN2CCOc3ccc(C4=Cc5ccccc5C4)cc3C2)o1	nt	-1.3%	nt	nt	nt	nt
